Values joined by “and” are separate entries in the source; they are usually repeats but may differ in a detail not shown here. Equal values may be shown once. Out of some 5,500 compounds screened, about 2,000 (36%) were called active. Roughly 18% stayed inconclusive and do not appear here. The list shows a part of the results. Values without a mark were called inactive. No stated cut-off is given here; in the data, active means normalized growth mostly below about 0.91 (no sharp cut-off); inconclusive means no clear call, values can overlap the other calls; inactive means mostly above about 0.92.
Test: chemical genetic growth profiling, strain panel (AID 1159580);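 further: tested at 20 µM; growth read once vehicle control cultures reached saturation at 30 °C; 1 = growth at the plate median or of vehicle wells; lower values mean less growth of the strain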
Settings: S. cerevisiae deletion strains, growth OD

## COc1ccc(-c2coc3c(OC)c(OC)cc(O)c3c2=O)cc1
Locus YAL021C, strain ccr4, active compounds read low
  normalized growth: 1.03
Locus YAL026C, strain drs2, active compounds read low
  normalized growth: 1
Locus YAL030W, strain snc1, active compounds read low
  normalized growth: 0.997
Locus YBL061C, strain skt5, active compounds read low
  normalized growth: 0.999
Locus YBR009C, strain hhf1, active compounds read low
  normalized growth: 1.01
Locus YBR021W, strain FUR4, active compounds read low
  normalized growth: 0.838 (active)
Locus YBR023C, strain chs3, active compounds read low
  normalized growth: 0.99
Locus YBR171W, strain sec66, active compounds read low
  normalized growth: 1.03
Locus YBR229C, strain ROT2, active compounds read low
  normalized growth: 0.988
Locus YBR231C, strain swc5, active compounds read low
  normalized growth: 0.994
Locus YBR279W, strain paf1, active compounds read low
  normalized growth: 0.995
Locus YCL011C, strain gbp2, active compounds read low
  normalized growth: 0.998
Locus YCL016C, strain dcc1, active compounds read low
  normalized growth: 1
Locus YCL029C, strain bik1, active compounds read low
  normalized growth: 0.975
Locus YCL061C, strain MRC1, active compounds read low
  normalized growth: 1.01
Locus YCL069W, strain vba3, active compounds read low
  normalized growth: 0.999
Locus YCR088W, strain abp1, active compounds read low
  normalized growth: 0.997
Locus YDL005C, strain med2, active compounds read low
  normalized growth: 1
Locus YDL035C, strain GPR1, active compounds read low
  normalized growth: 0.981
Locus YDL040C, strain nat1, active compounds read low
  normalized growth: 1
Locus YDL074C, strain BRE1, active compounds read low
  normalized growth: 0.924
Locus YDL101C, strain DUN1, active compounds read low
  normalized growth: 0.988
Locus YDL185W, strain tfp1, active compounds read low
  normalized growth: 1.01
Locus YDL192W, strain arf1, active compounds read low
  normalized growth: 0.942
Locus YDR001C, strain nth1, active compounds read low
  normalized growth: 0.997
Locus YDR069C, strain doa4, active compounds read low
  normalized growth: 1
Locus YDR101C, strain arx1, active compounds read low
  normalized growth: 0.947
Locus YDR137W, strain rgp1, active compounds read low
  normalized growth: 0.951
Locus YDR159W, strain sac3, active compounds read low
  normalized growth: 0.988
Locus YDR162C, strain NBP2, active compounds read low
  normalized growth: 0.959
Locus YDR195W, strain ref2
  normalized growth: 1.05
Locus YDR297W, strain sur2, active compounds read low
  normalized growth: 0.992
Locus YDR318W, strain mcm21, active compounds read low
  normalized growth: 0.948
Locus YDR334W, strain swr1, active compounds read low
  normalized growth: 1.01
Locus YDR335W, strain msn5, active compounds read low
  normalized growth: 1
Locus YDR388W, active compounds read low
  normalized growth: 0.974
Locus YDR392W, strain spt3, active compounds read low
  normalized growth: 0.965
Locus YDR502C, strain sam2, active compounds read low
  normalized growth: 0.95
Locus YEL003W, strain gim4, active compounds read low
  normalized growth: 0.994
Locus YEL037C, strain rad23, active compounds read low
  normalized growth: 1.01
Locus YEL061C, strain CIN8 (second series), active compounds read low
  normalized growth: 1.01
Locus YER015W, strain faa2, active compounds read low
  normalized growth: 1
Locus YER016W, strain bim1, active compounds read low
  normalized growth: 1.01
Locus YER110C, active compounds read low
  normalized growth: 0.959
Locus YER111C, strain swi4, active compounds read low
  normalized growth: 1.03
Locus YER155C, strain BEM2 (second series), active compounds read low
  normalized growth: 1.01
Locus YER155C, strain BEM2, active compounds read low
  normalized growth: 0.996
Locus YER167W, strain BCK2, active compounds read low
  normalized growth: 0.99
Locus YFR010W, strain ubp6, active compounds read low
  normalized growth: 1.01
Locus YGL078C, strain dbp3, active compounds read low
  normalized growth: 0.968
Locus YGL086W, strain mad1, active compounds read low
  normalized growth: 0.954
Locus YGL167C, strain pmr1, active compounds read low
  normalized growth: 1.01
Locus YGL173C, strain kem1, active compounds read low
  normalized growth: 1
Locus YGL227W, strain vid30, active compounds read low
  normalized growth: 1
Locus YGL240W, strain doc1, active compounds read low
  normalized growth: 0.991
Locus YGL248W, strain PDE1, active compounds read low
  normalized growth: 0.96
Locus YGL253W, strain hxk2, active compounds read low
  normalized growth: 1.01
Locus YGR078C, strain PAC10, active compounds read low
  normalized growth: 0.956
Locus YGR135W, strain pre9, active compounds read low
  normalized growth: 0.928
Locus YGR229C, strain SMI1, active compounds read low
  normalized growth: 0.896
Locus YGR252W, strain gcn5, active compounds read low
  normalized growth: 0.74 (active)
Locus YHR013C, strain ard1, active compounds read low
  normalized growth: 0.989
Locus YHR027C, strain rpn1, active compounds read low
  normalized growth: 1.01
Locus YHR030C, strain SLT2, active compounds read low
  normalized growth: 0.917
Locus YHR079C, strain IRE1 (second series), active compounds read low
  normalized growth: 0.978
Locus YHR079C, strain IRE1, active compounds read low
  normalized growth: 0.925
Locus YHR094C, strain hxt1, active compounds read low
  normalized growth: 0.982
Locus YHR129C, strain ARP1, active compounds read low
  normalized growth: 0.985
Locus YHR142W, strain chs7, active compounds read low
  normalized growth: 0.976
Locus YHR200W, strain rpn10, active compounds read low
  normalized growth: 0.941
Locus YIL066C, strain RNR3, active compounds read low
  normalized growth: 0.986
Locus YIL073C, strain SPO22, active compounds read low
  normalized growth: 0.9
Locus YIL125W, strain kgd1, active compounds read low
  normalized growth: 0.983
Locus YIR030C, strain dcg1, active compounds read low
  normalized growth: 0.961
Locus YJL092W, strain hpr5, active compounds read low
  normalized growth: 1.01
Locus YJL095W, strain BCK1 (second series), active compounds read low
  normalized growth: 0.995
Locus YJL095W, strain BCK1, active compounds read low
  normalized growth: 0.871 and 0.958
Locus YJL115W, strain asf1, active compounds read low
  normalized growth: 1.01
Locus YJL129C, strain trk1, active compounds read low
  normalized growth: 0.999
Locus YJL134W, strain LCB3, active compounds read low
  normalized growth: 1
Locus YJL154C, strain vps35, active compounds read low
  normalized growth: 1.01
Locus YJL164C, strain tpk1, active compounds read low
  normalized growth: 0.997
Locus YJL166W, strain qcr8, active compounds read low
  normalized growth: 0.996
Locus YJL168C, strain set2, active compounds read low
  normalized growth: 0.978
Locus YJL187C, strain SWE1 (second series), active compounds read low
  normalized growth: 0.968
Locus YJL187C, strain SWE1, active compounds read low
  normalized growth: 0.992
Locus YJR066W, strain TOR1, active compounds read low
  normalized growth: 0.863
Locus YKL009W, strain mrt4, active compounds read low
  normalized growth: 0.972
Locus YKL068W, active compounds read low
  normalized growth: 0.993
Locus YKL085W, strain MDH1 (second series), active compounds read low
  normalized growth: 0.979
Locus YKL085W, strain MDH1, active compounds read low
  normalized growth: 0.979
Locus YKL160W, strain elf1, active compounds read low
  normalized growth: 0.991
Locus YKR001C, strain vps1, active compounds read low
  normalized growth: 0.871 (active)
Locus YKR026C, strain gcn3, active compounds read low
  normalized growth: 1.01
Locus YKR091W, strain srl3, active compounds read low
  normalized growth: 0.999
Locus YLL001W, strain dnm1, active compounds read low
  normalized growth: 1.01
Locus YLL026W, active compounds read low
  normalized growth: 1.01
Locus YLL041C, strain sdh2, active compounds read low
  normalized growth: 1.01
Locus YLR027C, strain aat2, active compounds read low
  normalized growth: 1
Locus YLR039C, strain RIC1, active compounds read low
  normalized growth: 0.903
Locus YLR058C, strain SHM2, active compounds read low
  normalized growth: 0.96
Locus YLR102C, strain apc9, active compounds read low
  normalized growth: 0.986
Locus YLR113W, strain HOG1, active compounds read low
  normalized growth: 0.949
Locus YLR221C, strain rsa3, active compounds read low
  normalized growth: 0.997
Locus YLR258W, strain gsy2, active compounds read low
  normalized growth: 0.982
Locus YLR262C, strain YPT6 (second series), active compounds read low
  normalized growth: 0.949
Locus YLR268W, strain sec22, active compounds read low
  normalized growth: 0.927
Locus YLR320W, strain mms22, active compounds read low
  normalized growth: 0.993
Locus YLR330W, strain CHS5, active compounds read low
  normalized growth: 0.976
Locus YLR342W, strain FKS1, active compounds read low
  normalized growth: 1
Locus YLR357W, strain rsc2, active compounds read low
  normalized growth: 0.989
Locus YLR370C, strain arc18, active compounds read low
  normalized growth: 1
Locus YLR371W, strain rom2, active compounds read low
  normalized growth: 0.945
Locus YLR384C, strain iki3, active compounds read low
  normalized growth: 1.01
Locus YLR418C, strain cdc73, active compounds read low
  normalized growth: 0.855
Locus YML016C, strain PPZ1, active compounds read low
  normalized growth: 0.985
Locus YML032C, strain rad52, active compounds read low
  normalized growth: 0.951
Locus YML120C, strain ndi1, active compounds read low
  normalized growth: 0.997
Locus YML124C, strain tub3, active compounds read low
  normalized growth: 0.981
Locus YMR058W, strain fet3, active compounds read low
  normalized growth: 1.01
Locus YMR078C, strain ctf18, active compounds read low
  normalized growth: 0.976
Locus YMR125W, strain sto1, active compounds read low
  normalized growth: 1.01
Locus YMR129W, active compounds read low
  normalized growth: 1
Locus YMR205C, strain PFK2, active compounds read low
  normalized growth: 0.991
Locus YMR223W, strain ubp8, active compounds read low
  normalized growth: 0.95
Locus YMR231W, strain pep5, active compounds read low
  normalized growth: 0.995
Locus YMR263W, strain SAP30, active compounds read low
  normalized growth: 0.97
Locus YMR307W, strain GAS1, active compounds read low
  normalized growth: 0.787
Locus YNL067W, strain RPL9B, active compounds read low
  normalized growth: 0.968
Locus YNL071W, strain lat1, active compounds read low
  normalized growth: 1
Locus YNL128W, strain TEP1, active compounds read low
  normalized growth: 1.01
Locus YNL183C, strain NPR1, active compounds read low
  normalized growth: 0.913
Locus YNL209W, strain ssb2, active compounds read low
  normalized growth: 0.999
Locus YNL233W, strain BNI4, active compounds read low
  normalized growth: 0.908
Locus YNL248C, strain rpa49, active compounds read low
  normalized growth: 1.01
Locus YNL250W, strain rad50, active compounds read low
  normalized growth: 0.997
Locus YNL271C, strain bni1, active compounds read low
  normalized growth: 0.98
Locus YNL298W, strain CLA4, active compounds read low
  normalized growth: 0.965
Locus YNL307C, strain MCK1, active compounds read low
  normalized growth: 0.903 (active)
Locus YNL322C, strain KRE1 (second series), active compounds read low
  normalized growth: 1.01
Locus YNR049C, strain mso1, active compounds read low
  normalized growth: 1
Locus YNR052C, strain pop2, active compounds read low
  normalized growth: 0.977
Locus YOL012C, strain htz1
  normalized growth: 0.766
Locus YOL147C, strain pex11, active compounds read low
  normalized growth: 0.96
Locus YOR001W, strain rrp6, active compounds read low
  normalized growth: 1.01
Locus YOR061W, strain CKA2, active compounds read low
  normalized growth: 1
Locus YOR069W, strain VPS5, active compounds read low
  normalized growth: 0.995
Locus YOR070C, strain gyp1, active compounds read low
  normalized growth: 1.02
Locus YOR080W, strain dia2, active compounds read low
  normalized growth: 1.01
Locus YOR083W, strain WHI5, active compounds read low
  normalized growth: 0.99
Locus YOR106W, strain vam3, active compounds read low
  normalized growth: 0.989
Locus YOR136W, strain idh2, active compounds read low
  normalized growth: 0.976
Locus YOR144C, strain elg1, active compounds read low
  normalized growth: 0.979
Locus YOR184W, strain ser1, active compounds read low
  normalized growth: 0.887
Locus YOR231W, strain MKK1, active compounds read low
  normalized growth: 0.949
Locus YOR265W, strain rbl2, active compounds read low
  normalized growth: 1.01
Locus YOR270C, strain vph1, active compounds read low
  normalized growth: 0.945
Locus YOR290C, strain snf2, active compounds read low
  normalized growth: 0.986
Locus YOR316C, strain cot1, active compounds read low
  normalized growth: 0.991
Locus YPL051W, strain arl3, active compounds read low
  normalized growth: 0.997
Locus YPL078C, strain atp4, active compounds read low
  normalized growth: 0.991
Locus YPL106C, strain sse1, active compounds read low
  normalized growth: 0.948
Locus YPL240C, strain hsp82, active compounds read low
  normalized growth: 0.994
Locus YPL241C, strain CIN2, active compounds read low
  normalized growth: 1.01
Locus YPL256C, strain CLN2, active compounds read low
  normalized growth: 0.904
Locus YPR119W, strain clb2, active compounds read low
  normalized growth: 0.982
Locus YPR141C, strain kar3, active compounds read low
  normalized growth: 0.979
Locus YPR163C, strain tif3, active compounds read low
  normalized growth: 0.866 (active)
Locus YPR167C, strain met16, active compounds read low
  normalized growth: 0.955
Strain wtn01, active compounds read low
  normalized growth: 0.942
